Among the data in PubChem BioAssay (EPA / NIEHS) are outcome and AC50 values, retold here.

Experiment [1] has as its target human Peroxisome Proliferator-activated Receptor alpha (PPARa), PPARA (gene 5465) (UniProt Q07869). The experiment is described as follows: ATG_PPARa_TRANS: Attagene TRANS-FACTORIAL HepG2 Assay for human Peroxisome Proliferator-activated Receptor alpha (PPARa) (AID 2283001; active = hit-call score of the fitted dose curve at least 0.9, where 1 is the maximum). The gist of the method:
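Cells (HepG2) are transfected with multiple reporter transcription units, exposed to chemical for 24 h, then total RNA is reverse-transcribed and amplified. Labelled products are quantified by capillary electrophoresis; induction is referenced to DMSO.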

The target of experiment [2] is human Peroxisome Proliferator-activated Receptor delta (PPARd), PPARD (gene 5467) (UniProt Q03181). Kind of experiment: ATG_PPARd_TRANS: Attagene TRANS-FACTORIAL HepG2 Assay for human Peroxisome Proliferator-activated Receptor delta (PPARd) (AID 2283002; active = hit-call score of the fitted dose curve at least 0.9, where 1 is the maximum). Summed up:
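Measured quantity: GAL4-UAS reporter transcript induction in HepG2 after 24 h chemical dosing, with NR-Gal4 chimeras supplied by transient transfection. Detection by RT-PCR and capillary electrophoresis; upward fit against DMSO.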

Read-out in experiment [3]: Intercellular Adhesion Molecule 1 (ICAM1), ICAM1 (gene 3383)
The experiment is described as follows: BSK_3C_ICAM1: BioMAP Diversity Plus: 3C Assay for Intercellular Adhesion Molecule 1 (ICAM1) Biomarker Activity (AID 2283003). The following applies: primary human endothelial cells (HUVEC); actives raise or lower the signal. The gist of the method: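 ELISA readout of ICAM1 in human umbilical vein endothelial cells in the 3C system, taken 24 h post-dose. Gain or loss of signal versus DMSO was fitted in both directions, with SRB total-protein staining run in parallel.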

Experiment [4] is described as follows: BSK_3C_Proliferation: Cell Proliferation Assessment in the BioMAP Diversity Plus: 3C Assay (AID 2283006).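 For AC50: potency may reflect either rise or fall in cell number versus DMSO.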 The conditions noted are these: primary human endothelial cells (HUVEC). The gist of the method: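 Proliferation as total protein: sulforhodamine B (0.1%) stain of TCA-fixed subconfluent human umbilical vein endothelial cells, absorbance 560 nm, 48 h after dosing. Activity fitted in both directions against DMSO baseline.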

Experiment [5] addresses Nuclear receptor subfamily 1 group I member 2 (Homo sapiens) (UniProt O75469). The experiment is described as follows: ATG_PXR_TRANS: Attagene TRANS-FACTORIAL HepG2 Assay for human Pregnane X Receptor (PXR) (AID 2283008; active = hit-call score of the fitted dose curve at least 0.9, where 1 is the maximum). Summed up: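 HepG2 transfected (FuGene 6) with GAL4-UAS reporter units + PXR-Gal4 chimera; dosed 24 h. Total RNA → oligo(dT) RT → PCR → 6-FAM primer extension → HpaI cut → CE. Gain-of-signal vs DMSO.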

Experiment [6] addresses human RAR-related Orphan Receptor beta (RORb), RORB (gene 6096) (UniProt Q92753). The experiment is described as follows: ATG_RORb_TRANS: Attagene TRANS-FACTORIAL HepG2 Assay for human RAR-related Orphan Receptor beta (RORb) (AID 2283010; active = hit-call score of the fitted dose curve at least 0.9, where 1 is the maximum). Summed up: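 Read-out is reporter mRNA induction, quantified by RT-PCR with fluorescent capillary electrophoresis, 24 h post-dose in transiently transfected HepG2 expressing exogenous NR-Gal4 chimera. Activity fitted upward versus DMSO.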

Experiment [7] concerns the target human RAR-related Orphan Receptor gamma (RORg), RORC (gene 6097) (UniProt P51449). The experiment is described as follows: ATG_RORg_TRANS: Attagene TRANS-FACTORIAL HepG2 Assay for human RAR-related Orphan Receptor gamma (RORg) (AID 2283011; active = hit-call score of the fitted dose curve at least 0.9, where 1 is the maximum). Summed up:
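HepG2 cells transiently transfected with GAL4-UAS reporter units and chimeric RORg-Gal4 construct; after 24 h chemical exposure, reporter mRNA measured by RT-PCR with fluorescent capillary electrophoresis, gain of signal fitted against DMSO.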

Experiment [8] deals with Retinoic acid receptor RXR-alpha (Homo sapiens) (UniProt P19793). Kind of experiment: ATG_RXRa_TRANS: Attagene TRANS-FACTORIAL HepG2 Assay for human Retinoid X Receptor alpha (RXRa) (AID 2283012; active = hit-call score of the fitted dose curve at least 0.9, where 1 is the maximum). The gist of the method:
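TRANS format reporting activity of exogenous RXRa-Gal4 chimera in transiently transfected HepG2, 24 h exposure. Reporter transcripts quantified by RT-PCR with capillary electrophoresis, with gain of signal scored relative to DMSO.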

Experiment [9] deals with human Retinoid X Receptor beta (RXRb), RXRB (gene 6257) (UniProt P28702). Kind of experiment: ATG_RXRb_TRANS: Attagene TRANS-FACTORIAL HepG2 Assay for human Retinoid X Receptor beta (RXRb) (AID 2283013; active = hit-call score of the fitted dose curve at least 0.9, where 1 is the maximum). The gist of the method:
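Readout is reporter transcript induction after 24 h dosing. It is measured by RT-PCR of total RNA followed by fluorescent capillary electrophoresis. HepG2 liver cells carry transfected multiple reporter units driven by an exogenous RXRb-Gal4 fusion; activity is relative to DMSO.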

The target of experiment [10] is human Thyroid Receptor alpha (THRa1), THRA (gene 7067) (UniProt P10827). Kind of experiment: ATG_THRa1_TRANS: Attagene TRANS-FACTORIAL HepG2 Assay for human Thyroid Receptor alpha (THRa1) (AID 2283014; active = hit-call score of the fitted dose curve at least 0.9, where 1 is the maximum). Summed up: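 HepG2 cells transiently transfected with chimeric NR-Gal4 and GAL4-UAS reporter units, dosed 24 h. Reporter mRNA quantified by RT-PCR, fluorescent labeling, HpaI digestion and capillary electrophoresis; gain-of-signal fit versus DMSO.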

Read-out in experiment [11]: E-selectin (Homo sapiens) (UniProt P16581)
Kind of experiment: BSK_3C_Eselectin: BioMAP Diversity Plus: 3C Assay for Eselectin Biomarker Activity (AID 2283015).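 For outcome: cell surface E-selectin protein quantified by ELISA 24 h after dosing.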 The conditions noted are these: primary human endothelial cells (HUVEC); actives raise or lower the signal. Summed up: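 Primary human umbilical vein endothelial cells (3C system), read 24 h after compound addition; E-selectin measured by ELISA. Bidirectional curve fitting against DMSO baseline; cytotoxicity by parallel SRB total-protein staining.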

Read-out in experiment [12]: Interleukin-1 alpha (IL1a), IL1A (gene 3552)
Kind of experiment: BSK_BE3C_IL1a: BioMAP Diversity Plus: BE3C Assay for Interleukin-1 alpha (IL1a) Biomarker Activity (AID 2283016). The conditions noted are these: primary human bronchial epithelial cells; actives raise or lower the signal. Summed up: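 IL-1a measured by ELISA after 24 h treatment of human primary bronchial epithelial cells, with gain or loss of signal fitted versus DMSO. Parallel cultures stained with SRB gauge overt cytotoxicity.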

Read-out in experiment [13]: Monocyte Chemoattractant Protein-1 (MCP1), CCL2 (gene 6347)
Kind of experiment: BSK_3C_MCP1: BioMAP Diversity Plus: 3C Assay for Monocyte Chemoattractant Protein-1 (MCP1) Biomarker Activity (AID 2283017). The conditions noted are these: primary human endothelial cells (HUVEC); actives raise or lower the signal. The gist of the method:
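Human umbilical vein endothelial cells (3C system) exposed to chemicals for 24 h; MCP-1 quantified by ELISA against the DMSO baseline with bidirectional fitting, and parallel SRB staining used to assess cytotoxicity.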

Read-out in experiment [14]: Monocyte Chemoattractant Protein-1 (MCP1), CCL2 (gene 6347)
Kind of experiment: BSK_4H_MCP1: BioMAP Diversity Plus: 4H Assay for Monocyte Chemoattractant Protein-1 (MCP1) Biomarker Activity (AID 2283018). The conditions noted are these: primary human endothelial cells (HUVEC); actives raise or lower the signal. Summed up: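 ELISA of MCP-1 (CCL2) 24 h after chemical dosing of HUVEC in the BioMAP 4H system. Gain or loss versus DMSO fitted; parallel SRB staining (560 nm) tracked overt cytotoxicity.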

Read-out in experiment [15]: Human Leukocyte Antigen - DR isotype (HLADR), HLA-DRA (gene 3122)
Kind of experiment: BSK_3C_HLADR: BioMAP Diversity Plus: 3C Assay for Human Leukocyte Antigen - DR isotype (HLADR) Biomarker Activity (AID 2283019).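 For outcome: ELISA of cell-surface HLA-DR on HUVEC 24 h after dosing.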 The following applies: primary human endothelial cells (HUVEC); actives raise or lower the signal. Summed up:
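HUVEC monoculture, HLA-DR measured by ELISA 24 h after chemical dosing. Fitted bidirectionally against DMSO baseline; parallel SRB staining assessed cytotoxicity, with 3C proliferation read by SRB at 48 h.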

Read-out in experiment [16]: Interleukin-8 (IL8), CXCL8 (gene 3576)
The experiment is described as follows: BSK_3C_IL8: BioMAP Diversity Plus: 3C Assay for Interleukin-8 (IL8) Biomarker Activity (AID 2283020). The following applies: primary human endothelial cells (HUVEC); actives raise or lower the signal. Summed up:
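IL-8 was measured by ELISA in HUVEC cultures 24 h after chemical dosing, with gain or loss of signal fitted relative to DMSO. Parallel SRB total-protein staining tracked overt cytotoxicity.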

Read-out in experiment [17]: Monokine induced gamma interferon (MIG), CXCL9 (gene 4283)
Kind of experiment: BSK_3C_MIG: BioMAP Diversity Plus: 3C Assay for Monokine induced gamma interferon (MIG) Biomarker Activity (AID 2283021).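 For AC50: MIG protein level measured by immunoassay in the treated endothelial cultures.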 The conditions noted are these: primary human endothelial cells (HUVEC); actives raise or lower the signal. The gist of the method:
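ELISA measurement of MIG in human umbilical vein endothelial cells 24 h after treatment. Cytotoxicity tracked by SRB staining in parallel cultures; gain or loss of signal fitted relative to DMSO.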

For experiment [18], the target named is Peroxisome proliferator-activated receptor gamma (Homo sapiens) (UniProt P37231). Kind of experiment: ATG_PPARg_TRANS: Attagene TRANS-FACTORIAL HepG2 Assay for human Peroxisome Proliferator-activated Receptor-gamma (PPARg) (AID 2283007; active = hit-call score of the fitted dose curve at least 0.9, where 1 is the maximum). The gist of the method: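 After 24 h of chemical exposure, transfected HepG2 cells carrying PPARγ-Gal4 chimera reporter constructs are lysed for RNA. Reporter transcripts are measured by RT-PCR and capillary electrophoresis with fluorescent labelling, and gain of signal is fitted versus DMSO.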
Sequence of Peroxisome proliferator-activated receptor gamma (Homo sapiens) (P37231 whole entry, looked up, the tested form may be a part): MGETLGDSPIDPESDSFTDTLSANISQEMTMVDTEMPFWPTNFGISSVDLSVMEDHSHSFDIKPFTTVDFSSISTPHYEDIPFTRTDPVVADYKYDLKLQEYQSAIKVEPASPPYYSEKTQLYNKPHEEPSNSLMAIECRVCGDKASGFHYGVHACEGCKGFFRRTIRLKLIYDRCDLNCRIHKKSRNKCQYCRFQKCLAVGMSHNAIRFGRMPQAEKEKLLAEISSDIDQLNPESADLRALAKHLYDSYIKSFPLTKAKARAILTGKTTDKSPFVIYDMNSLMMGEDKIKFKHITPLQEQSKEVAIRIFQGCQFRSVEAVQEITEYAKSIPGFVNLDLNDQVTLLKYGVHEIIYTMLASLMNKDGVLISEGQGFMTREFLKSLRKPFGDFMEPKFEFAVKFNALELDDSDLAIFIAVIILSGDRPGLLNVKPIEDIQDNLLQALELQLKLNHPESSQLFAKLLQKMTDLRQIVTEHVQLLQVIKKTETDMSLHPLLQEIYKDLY

In experiment [19] the target is human Retinoic Acid Receptor beta (RARb), RARB (gene 5915) (UniProt P10826). The experiment is described as follows: ATG_RARb_TRANS: Attagene TRANS-FACTORIAL HepG2 Assay for human Retinoic Acid Receptor beta (AID 2283004; active = hit-call score of the fitted dose curve at least 0.9, where 1 is the maximum). Summed up:
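HepG2 cells were transiently transfected with GAL4-UAS reporter units that report activity of exogenous chimeric NR-Gal4 proteins, then exposed to compound for 24 h. Reporter mRNA was quantified by RT-PCR with capillary electrophoresis fluorescence, as gain of signal over DMSO.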

In experiment [20] the target is Retinoic acid receptor alpha (Homo sapiens) (UniProt P10276). The experiment is described as follows: ATG_RARa_TRANS: Attagene TRANS-FACTORIAL HepG2 Assay for human Retinoic Acid Receptor alpha (RARa) (AID 2283005; active = hit-call score of the fitted dose curve at least 0.9, where 1 is the maximum;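 note: potency for increased reporter signal meaning RARa activation over DMSO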). The gist of the method:
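HepG2 cells transiently transfected with multiple reporter units expressing chimeric RARα-GAL4 fusion, with GAL4-UAS-driven reporters. After 24 h compound exposure, reporter mRNA induction quantified by RT-PCR and capillary electrophoresis with fluorescent labeling; gain-of-signal fitted relative to DMSO control.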

Inconclusive results are not listed. The source made the active and inactive calls. Rule for the calls, unless noted: active = hit-call score of the fitted dose curve at least 0.9, where 1 is the maximum; inactive = score below 0.9.

Sequence of Nuclear receptor subfamily 1 group I member 2 (Homo sapiens) (O75469 whole entry, looked up, the tested form may be a part): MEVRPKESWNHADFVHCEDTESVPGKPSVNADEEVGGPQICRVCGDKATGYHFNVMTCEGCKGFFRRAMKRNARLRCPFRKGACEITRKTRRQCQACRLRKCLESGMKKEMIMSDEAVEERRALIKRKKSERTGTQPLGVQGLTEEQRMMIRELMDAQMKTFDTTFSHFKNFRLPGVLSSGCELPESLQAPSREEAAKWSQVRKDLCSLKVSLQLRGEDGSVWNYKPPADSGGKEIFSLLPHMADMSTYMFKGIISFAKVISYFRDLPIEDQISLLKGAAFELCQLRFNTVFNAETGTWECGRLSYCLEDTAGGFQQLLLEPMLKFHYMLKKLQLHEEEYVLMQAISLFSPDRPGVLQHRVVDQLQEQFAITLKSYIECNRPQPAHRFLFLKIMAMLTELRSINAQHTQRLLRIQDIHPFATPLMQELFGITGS
Sequence of Retinoic acid receptor RXR-alpha (Homo sapiens) (P19793 whole entry, looked up, the tested form may be a part): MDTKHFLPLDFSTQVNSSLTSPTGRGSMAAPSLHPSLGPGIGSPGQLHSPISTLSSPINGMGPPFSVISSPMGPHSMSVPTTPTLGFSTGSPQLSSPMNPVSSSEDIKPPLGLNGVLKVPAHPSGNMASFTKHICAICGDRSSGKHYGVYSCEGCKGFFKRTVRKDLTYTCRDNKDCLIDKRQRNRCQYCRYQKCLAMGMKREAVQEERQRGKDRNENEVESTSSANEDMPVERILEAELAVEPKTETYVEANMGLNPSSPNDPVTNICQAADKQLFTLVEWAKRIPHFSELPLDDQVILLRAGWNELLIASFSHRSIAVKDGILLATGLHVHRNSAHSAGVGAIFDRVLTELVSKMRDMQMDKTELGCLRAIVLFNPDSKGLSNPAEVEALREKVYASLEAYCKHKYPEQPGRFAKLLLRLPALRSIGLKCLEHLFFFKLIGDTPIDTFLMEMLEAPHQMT
Sequence of human Retinoid X Receptor beta (RXRb), RXRB (gene 6257) (P28702 whole entry, looked up, the tested form may be a part): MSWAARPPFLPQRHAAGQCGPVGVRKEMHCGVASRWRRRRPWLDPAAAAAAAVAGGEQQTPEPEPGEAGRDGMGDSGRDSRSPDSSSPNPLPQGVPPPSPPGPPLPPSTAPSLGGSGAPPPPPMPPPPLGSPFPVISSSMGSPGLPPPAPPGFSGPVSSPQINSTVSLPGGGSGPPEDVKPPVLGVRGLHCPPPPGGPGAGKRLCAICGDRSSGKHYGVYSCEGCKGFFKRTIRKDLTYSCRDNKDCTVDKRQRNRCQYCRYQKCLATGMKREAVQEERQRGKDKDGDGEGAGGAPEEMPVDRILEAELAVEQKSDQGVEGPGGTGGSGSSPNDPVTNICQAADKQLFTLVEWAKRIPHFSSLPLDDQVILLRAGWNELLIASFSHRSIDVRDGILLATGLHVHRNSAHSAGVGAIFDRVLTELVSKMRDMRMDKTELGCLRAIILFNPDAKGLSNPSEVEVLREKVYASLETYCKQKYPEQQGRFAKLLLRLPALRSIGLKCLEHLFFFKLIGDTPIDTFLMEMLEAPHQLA
Sequence of E-selectin (Homo sapiens) (P16581 whole entry, looked up): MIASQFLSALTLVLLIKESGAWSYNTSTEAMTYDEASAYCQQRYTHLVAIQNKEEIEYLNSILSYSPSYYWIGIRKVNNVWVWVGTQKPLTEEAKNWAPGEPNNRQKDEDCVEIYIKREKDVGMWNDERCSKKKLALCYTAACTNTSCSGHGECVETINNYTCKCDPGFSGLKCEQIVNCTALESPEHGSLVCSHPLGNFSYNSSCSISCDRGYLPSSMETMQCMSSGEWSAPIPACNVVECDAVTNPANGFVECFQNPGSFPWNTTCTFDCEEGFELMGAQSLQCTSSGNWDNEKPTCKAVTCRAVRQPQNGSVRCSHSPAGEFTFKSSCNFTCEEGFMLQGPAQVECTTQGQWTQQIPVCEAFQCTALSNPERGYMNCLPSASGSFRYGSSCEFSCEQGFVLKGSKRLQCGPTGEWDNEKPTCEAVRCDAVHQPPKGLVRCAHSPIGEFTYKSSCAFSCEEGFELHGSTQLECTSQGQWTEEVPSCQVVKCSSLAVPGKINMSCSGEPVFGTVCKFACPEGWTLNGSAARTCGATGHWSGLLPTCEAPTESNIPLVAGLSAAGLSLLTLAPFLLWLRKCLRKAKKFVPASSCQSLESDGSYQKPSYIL
Sequence of human Peroxisome Proliferator-activated Receptor delta (PPARd), PPARD (gene 5467) (Q03181 whole entry, looked up, the tested form may be a part): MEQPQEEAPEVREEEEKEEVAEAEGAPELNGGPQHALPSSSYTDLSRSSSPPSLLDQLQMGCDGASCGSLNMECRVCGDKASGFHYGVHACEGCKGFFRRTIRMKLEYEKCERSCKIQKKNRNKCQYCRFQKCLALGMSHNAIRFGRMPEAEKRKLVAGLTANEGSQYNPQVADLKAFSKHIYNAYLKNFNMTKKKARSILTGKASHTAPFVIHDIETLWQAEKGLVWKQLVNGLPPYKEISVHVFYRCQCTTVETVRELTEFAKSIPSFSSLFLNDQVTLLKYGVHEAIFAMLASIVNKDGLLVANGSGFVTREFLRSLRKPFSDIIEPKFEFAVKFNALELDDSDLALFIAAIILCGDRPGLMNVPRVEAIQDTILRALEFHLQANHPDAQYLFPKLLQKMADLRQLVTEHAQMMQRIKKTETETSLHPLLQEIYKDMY
Sequence of human Peroxisome Proliferator-activated Receptor alpha (PPARa), PPARA (gene 5465) (Q07869 whole entry, looked up): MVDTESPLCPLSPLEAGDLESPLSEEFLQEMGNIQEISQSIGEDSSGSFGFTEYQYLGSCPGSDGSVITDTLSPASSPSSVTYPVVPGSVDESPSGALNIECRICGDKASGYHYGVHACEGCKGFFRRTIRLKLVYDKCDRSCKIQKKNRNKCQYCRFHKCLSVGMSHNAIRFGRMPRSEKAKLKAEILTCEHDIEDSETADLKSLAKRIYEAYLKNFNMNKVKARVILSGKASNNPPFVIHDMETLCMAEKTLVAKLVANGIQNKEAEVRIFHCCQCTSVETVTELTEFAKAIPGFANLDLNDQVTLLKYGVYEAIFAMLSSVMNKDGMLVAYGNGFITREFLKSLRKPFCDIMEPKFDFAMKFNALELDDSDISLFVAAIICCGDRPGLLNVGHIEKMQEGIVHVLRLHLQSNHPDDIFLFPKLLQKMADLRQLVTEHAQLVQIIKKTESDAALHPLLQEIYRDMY
Sequence of Retinoic acid receptor alpha (Homo sapiens) (P10276 whole entry, looked up, the tested form may be a part): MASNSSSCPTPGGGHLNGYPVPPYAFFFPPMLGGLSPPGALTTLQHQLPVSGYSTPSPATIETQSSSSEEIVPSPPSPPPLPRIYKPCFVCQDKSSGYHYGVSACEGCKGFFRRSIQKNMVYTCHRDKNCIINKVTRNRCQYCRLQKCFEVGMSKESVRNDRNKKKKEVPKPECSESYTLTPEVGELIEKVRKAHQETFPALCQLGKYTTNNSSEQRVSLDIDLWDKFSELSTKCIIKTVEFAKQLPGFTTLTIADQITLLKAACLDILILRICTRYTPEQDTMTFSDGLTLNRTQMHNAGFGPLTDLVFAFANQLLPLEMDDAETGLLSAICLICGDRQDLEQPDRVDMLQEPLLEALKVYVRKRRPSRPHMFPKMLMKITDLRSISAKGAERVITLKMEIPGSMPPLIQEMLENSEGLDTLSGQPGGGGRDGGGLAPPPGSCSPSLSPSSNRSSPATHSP
Sequence of human RAR-related Orphan Receptor beta (RORb), RORB (gene 6096) (Q92753 whole entry, looked up, the tested form may be a part): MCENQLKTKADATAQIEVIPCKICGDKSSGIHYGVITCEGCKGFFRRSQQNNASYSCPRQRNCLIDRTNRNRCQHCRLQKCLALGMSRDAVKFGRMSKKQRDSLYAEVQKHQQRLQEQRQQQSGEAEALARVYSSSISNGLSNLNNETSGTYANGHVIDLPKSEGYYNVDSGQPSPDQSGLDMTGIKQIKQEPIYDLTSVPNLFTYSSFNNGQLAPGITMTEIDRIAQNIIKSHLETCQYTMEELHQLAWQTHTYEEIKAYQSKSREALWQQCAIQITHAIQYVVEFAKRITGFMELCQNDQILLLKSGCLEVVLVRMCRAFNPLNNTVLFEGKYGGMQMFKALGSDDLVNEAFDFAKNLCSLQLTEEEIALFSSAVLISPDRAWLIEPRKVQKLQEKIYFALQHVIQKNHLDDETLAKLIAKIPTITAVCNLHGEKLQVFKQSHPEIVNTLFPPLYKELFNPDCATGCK
Sequence of human RAR-related Orphan Receptor gamma (RORg), RORC (gene 6097) (P51449 whole entry, looked up, the tested form may be a part): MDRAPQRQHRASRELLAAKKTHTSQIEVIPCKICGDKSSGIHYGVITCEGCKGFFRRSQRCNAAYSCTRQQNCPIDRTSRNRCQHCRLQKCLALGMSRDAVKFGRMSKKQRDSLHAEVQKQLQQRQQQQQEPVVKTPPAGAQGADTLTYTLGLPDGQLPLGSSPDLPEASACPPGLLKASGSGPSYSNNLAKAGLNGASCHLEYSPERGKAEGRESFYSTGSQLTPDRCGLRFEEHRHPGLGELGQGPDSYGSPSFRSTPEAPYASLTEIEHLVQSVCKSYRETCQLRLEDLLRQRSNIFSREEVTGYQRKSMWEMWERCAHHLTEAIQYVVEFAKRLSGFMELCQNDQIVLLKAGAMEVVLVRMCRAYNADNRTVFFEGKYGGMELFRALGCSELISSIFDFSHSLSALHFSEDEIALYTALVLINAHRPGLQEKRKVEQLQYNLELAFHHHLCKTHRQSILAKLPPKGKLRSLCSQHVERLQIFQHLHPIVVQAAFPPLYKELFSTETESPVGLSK

As usually defined, the AC50 is the midpoint of the concentration-response curve, whichever way the signal moves. Turning to `CN(C[C@@H](CC[N+]12CCC(C3CCCCC3)(CC1)CC2)c1ccc(Cl)c(Cl)c1)C(=O)c1cc(C(F)(F)F)cc(C(F)(F)F)c1`, the call in experiment [1], in experiment [2], in [5], in [6], in [7] and in [8] was inactive. For the same molecule, the molecule was called inactive in [9] and in [10]. Also, the half-maximal activity concentration (AC50) is 39 µM (active) in experiment [3]; 12.9 µM (active) in [4]; 27.5 µM (active) in experiment [11]; 27.6 µM (active) in experiment [12]; 21.1 µM (active) in experiment [13]; 27.2 µM (active) in experiment [14]. For the same molecule, the AC50 is 14.6 µM (active) in experiment [15], 24.3 µM (active) in experiment [16] and 33.6 µM (active) in experiment [17].
Take `Cc1cn([C@H]2C[C@H](N=[N+]=[N-])[C@@H](CO)O2)c(=O)[nH]c1=O`: the result in experiment [1], in [2], in experiment [3], in experiment [4], in experiment [18] and in experiment [5] was inactive. The call in experiment [8], in [9], in experiment [11], in [12], in [13] and in [14] was inactive. Also, the outcome in [15], in [16] and in [17] was inactive.
In the case of `CC[C@@H]1C[C@H](N(Cc2cc(C(F)(F)F)cc(C(F)(F)F)c2)C(C)=O)c2cc(C(F)(F)F)ccc2N1C(=O)OC(C)C`, the molecule was classed as inactive in [2], in experiment [3], in [19], in [4], in [18] and in [8]. Further, the molecule was called inactive in experiment [9], in [11], in experiment [12], in experiment [13], in experiment [14] and in experiment [15]. Besides, the result in experiment [16] and in [17] was inactive. The results for the AC50 in experiment [20] and in [5] were 1.1 µM (active) and 0.118 µM (active), respectively.
